We go through eight compounds from PubChem BioAssay (NCI).

Molecules are shown by their SMILES. This is part of a sample that, as a whole, favours compounds with a hit. Of some 79,000 tested, about 15% had one in any assay. A number with no mark means an inactive call. The source made the active and inactive calls. No stated cut-off is given here; in the data, active means growth inhibition above about 70%; inactive means the rest.

A short description of the test: NCI Yeast Anticancer Drug Screen. Data for the rad52 strain (AID 147).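 Further: 0% = growth of vehicle-treated control cultures.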 The note with it: S. cerevisiae rad52 mutant growth inhibition, stronger effect = higher value. The procedure:
Growth inhibition of yeast strains with defined genetic alterations is measured as a screen for potential anti-cancer activity. Selected strains with alterations in DNA damage repair or cell cycle control were exposed to compounds and growth inhibition was measured relative to vehicle treated controls. The strain used in this assay is rad52

Take `CCOC(=O)[C@H]1Nc2ccccc2C2c3ccccc3CC21` (stereo not given in full): the growth inhibition runs as follows: (at 1.2 µM) -39%; (at 3.7 µM) -44%; (at 11.0 µM) -10%; (at 33.0 µM) 55%; (at 100.0 µM) 76% (active).

For the compound `O=C1OC(=O)C2CCCC3CCCC1C32` (stereo not given), the growth inhibition runs as follows: (at 1.2 µM) 23%; (at 3.7 µM) 67%; (at 11.0 µM) 85% (active); (at 33.0 µM) 90% (active); (at 100.0 µM) 97% (active).

As to `CC(=O)OCc1ccc(O)c(C=O)c1`, the growth inhibition by setting is: (at 1.2 µM) 1%; (at 3.7 µM) 1%; (at 11.0 µM) -10%; (at 33.0 µM) 18%; (at 100.0 µM) 57%.

On to `N#Cc1ccc(C2NN=CC23C(=O)c2ccccc2OC3c2ccccc2)cc1` (stereo not given), for which the growth inhibition runs as follows: (at 1.2 µM) 2%; (at 3.7 µM) 5%; (at 11.0 µM) 4%; (at 33.0 µM) 3%; (at 100.0 µM) 5%.

Turning to `OC(c1ccc(F)cc1)(c1ccc(F)cc1)C1CC1`, the growth inhibition is, setting by setting: (at 1.2 µM) -39%; (at 3.7 µM) -58%; (at 11.0 µM) -47%; (at 33.0 µM) 12%; (at 100.0 µM) 76% (active).

Regarding `O=C1CSC(/C=C/c2ccccc2)N1c1ccc(-c2ccc(-n3c(-c4ccccc4)nc4ccccc4c3=O)cc2)cc1` (stereo not given), the growth inhibition was -2% (at 1.2 µM); 1% (at 3.7 µM); 4% (at 11.0 µM); 15% (at 33.0 µM); 61% (at 100.0 µM).

`Oc1ccc2ccccc2c1C(c1ccc(Cl)cc1)c1c(O)ccc2ccccc12`: the growth inhibition (at 1.2 µM) was -39%; the growth inhibition (at 3.7 µM) was -23%; the growth inhibition (at 11.0 µM) is -17%; the growth inhibition (at 33.0 µM) was 51%; the growth inhibition (at 100.0 µM) is 84% (active).

Consider `CC1=C(SCCO)C(=O)c2ccccc2C1=O`, for which the growth inhibition is, setting by setting: (at 1.2 µM) -4%; (at 3.7 µM) 1%; (at 11.0 µM) 13%; (at 33.0 µM) 68%; (at 100.0 µM) 67%.
